The record followed here is PubChem BioAssay (EPA / NIEHS).

Records with an inconclusive call do not appear. Activity calls are given as the source filed them. The calls were made as follows: active = hit-call score of the fitted dose curve at least 0.9, where 1 is the maximum; inconclusive = response in the unintended direction; inactive = score below 0.9.

As usually defined, the AC50 is the midpoint of the concentration-response curve, whichever way the signal moves.

The test can be described thus: TOX21_p53_BLA_p2_viability: Viability Assessment in the Tox21 HCT-116 p53 Agonism Beta-lactamase Assay, Phase 2 (AID 2283591).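 Also: compound exposure lasted 16 h at 37 °C; actives lower the ATP signal meaning cytotoxicity.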 The gist of the method:
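HCT116 p53-bla cells, 4000/well, dosed after 5 h plating (217-fold dilution of DMSO stocks) and incubated 16 h at 37C. Viability taken as cellular ATP by CellTiter-Glo luminescence after 30 min RT; signal loss marks cytotoxicity.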
With `Cc1c(C(C)C)c(=O)n(-c2ccccc2)n1C`, the call was inactive.
On to `COc1ccccc1N1CCN(CCCCNC(=O)c2ccc(-c3ccc(C(C)=O)cc3)cc2)CC1`, for which the call was inactive.
As for `C[C@]12CC[C@@H]3c4ccc(OS(=O)(=O)O)cc4CC[C@H]3[C@@H]1CCC2=O`, the compound was classed as inactive.
On the same count and under the same terms, next, `CN(C)c1ccc(/C=C/c2ccc([N+](=O)[O-])cc2)cc1`: “inactive”; `CC(=O)O[C@H]1C[C@@]2(C)[C@@H](C[C@@H](O)[C@H]3[C@@]4(C)CC[C@@H](O)[C@@H](C)[C@@H]4CC[C@@]32C)/C1=C(\CCC=C(C)C)C(=O)O`: “inactive”; `CC(CNC(=O)c1cccnc1)NC(=O)c1cccnc1` (stereo not given): “inactive”.
Take `O=C1c2ccccc2S(=O)(=O)N1CCCCN1CCN(c2ncccn2)CC1`: the compound was called inactive.
With `OCC=CCO`, the outcome was inactive.
Consider `CN(C)CCCNCCC#N`, for which the compound was called inactive.
As to `c1ccc2cc(C3=NCCN3)ccc2c1`, the result was inactive.
Regarding `CC(=O)OCC(=O)[C@@]1(O)[C@H](OC(C)=O)C[C@H]2[C@@H]3CCC4=CC(=O)C=C[C@]4(C)[C@@]3(F)[C@@H](O)C[C@@]21C`, the result was inactive.
Still for that read-out and setting: next, `COc1cc(-c2ccc(=O)[nH]n2)ccc1OC(F)F`: “inactive”; `CCOc1ccc(O)cc1`: “inactive”.
On to `Cc1nc2n(c(=O)c1CCN1CCC(c3noc4cc(F)ccc34)CC1)CCCC2`, for which the outcome was inactive.
On the same count and under the same terms, next, `CCC(=O)O[C@]1(C(=O)CCl)[C@@H](C)C[C@H]2[C@@H]3CCC4=CC(=O)C=C[C@]4(C)[C@@]3(F)[C@@H](O)C[C@@]21C`: “inactive”.
On the same count and under the same terms, next, `CC(C)(C)C1(CCc2ccc(Cl)cc2)CO1` (stereo not given): “inactive”; `CCOC(=O)[C@H](CCc1ccccc1)N[C@H]1CS[C@H](c2cccs2)CN(CC(=O)O)C1=O`: “inactive”.
The same measure, in the same setting: next, `C1C[C@@H]2[C@H]3CC[C@H](C3)[C@@H]2C1`: “inactive”.
With `CN=C(N)NC(=O)Nc1c(C)cccc1C`, the compound was classed as inactive.
As to `CC(C)SCc1ccco1`, the compound was called inactive.
Same read-out and setting: next, `CN(C)CCOC(c1ccc(Cl)cc1)c1ccccn1` (stereo not given): “inactive”; `COC(=O)CC#N`: “inactive”.
Still for that read-out and setting: next, `C/C(=N\O)c1ccc(OCC(=O)N2CCCCC2)cc1`: “inactive”; `O=Cc1ccc(Cl)c(Cl)c1`: “inactive”; `CO/N=C(\C(=O)N[C@@H]1C(=O)N2C(C(=O)[O-])=C(C[n+]3ccc(N)n3CCO)CS[C@H]12)c1csc(N)n1`: “inactive”.
With `CN=C(NC#N)NCCSCc1csc(N=C(N)N)n1`, the call was inactive.
As for `O=C(O)[C@@H]1C[C@H](CP(=O)(O)O)CCN1`, the result was inactive.
As to `Oc1ccc(C2(c3ccc(O)cc3)CC3CC2C2CCCC32)cc1` (stereo not given), the AC50 is 64.1 µM (active).
For the compound `O=C1c2ccccc2C(=O)C1c1ccc(Br)cc1`, the call was inactive.
The same measure, in the same setting: next, `CC1(C)CC(OC(=O)CCCCCCCCC(=O)OC2CC(C)(C)NC(C)(C)C2)CC(C)(C)N1`: “inactive”.
Same read-out and setting: next, `CO/N=C(\C(=O)N[C@@H]1C(=O)N2C(C(=O)O)=C(CSC(=O)c3ccco3)CS[C@H]12)c1csc(N)n1`: “inactive”; `c1ccc2cc3c4ccccc4c4ccccc4c3cc2c1`: “inactive”.
Same read-out and setting: next, `CCC(=O)OC/C=C/c1ccccc1`: “inactive”; `CCC(N)(CO)CO`: “inactive”; `C=CCCC=C`: “inactive”.
For `COc1ccc(C2C(=O)c3ccccc3C2=O)cc1`, the compound was called inactive.
The same measure, in the same setting: next, `CC(=O)Nc1ccc(N)cc1`: “inactive”; `O=C(O)CCC(=O)c1ccc(-c2ccccc2)cc1`: “inactive”.
`Oc1cc(O)c2c(c1)O[C@H](c1ccc(O)c(O)c1)[C@H](O)C2`: the result was inactive.
Same read-out and setting: next, `C[N+](C)(C)CCOC(=O)CCC(=O)OCC[N+](C)(C)C`: “inactive”.
